NALP3 yeast inh = blocks the NALP3 inflammasome reconstituted in yeast; Yeast reconstituted NLRP3/ASC/caspase-1, beta-gal luminescence, 24 h; inhibition, % at 10 µM; 330,000 compounds, 0.39% hits; AID 2825;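 active = inhibition of 50% or more; inactive = inhibition below 50%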
tim23-1 inh = tim23-1 yeast growth inhibition | S. cerevisiae tim23-1 growth, BacTiter-Glo luminescence, 24 h | 330,000 compounds, 1.3% hits | inhibition, % at 20 µM | AID 463212;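 active = growth inhibition of the mutant yeast at or above 50%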;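 note: temperature-sensitive mutant grown at 25 °C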
TIM10 inh = growth inhibitors of TIM10 yeast strain. 330,000 compounds, 1.4% hits. S. cerevisiae TIM10 strain growth, BacTiter-Glo luminescence, 24 h. inhibition, % at 10 µM;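 active = inhibition of 40% or more at the single tested concentration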;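 note: wild-type TIM10 isogenic control strain grown at permissive 25 °C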
tim10-1 inh = growth inhibitors of tim10-1 mutant yeast; S. cerevisiae tim10-1 ts strain growth, BacTiter-Glo, 24 h; inhibition, % at 20 µM; 330,000 compounds, 2.2% hits; AID 463190;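 active = inhibition of at least 40%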;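 note: mutant grown at 25 °C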
NALP1 yeast inh = inhibitors of NALP1 inflammasome in yeast; S. cerevisiae NALP1/ASC/caspase-1 growth, X-gal OD620, 72 h; inhibition, % at 10 µM; 280,000 compounds, 0.61% hits; AID 2071; in the data active = inhibition mostly above about 24%, no sharp cut-off; inactive = mostly below about 32%
PfHsp90 yeast 2 = growth inhibition of yeast expressing Plasmodium Hsp90; 310,000 compounds, 0.32% hits; inhibition, % at 9.4 µM; S. cerevisiae expressing PfHsp90, BacTiter-Glo ATP, 48 h; yeast lacking PDR1 and PDR3 efflux regulators; AID 504621;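 active = every replicate shows inhibition above about 80%, whatever the replicate mean, limit read from the data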
A number is an active result; 0 = inactive; - = no result given. The list is not random: actives were taken first. Their share in the collection is about 4.1%.

SMILES	NALP3 yeast inh	tim23-1 inh	TIM10 inh	tim10-1 inh	NALP1 yeast inh	PfHsp90 yeast 2
COc1cc(CNCCO)cc(Cl)c1OCc1ccc(Cl)cc1Cl	0	0	0	0	38	0
COc1ccc(Nc2cnn(-c3nc4ccccc4s3)c(=O)c2Cl)cc1	-	-	-	-	0	96
COc1ccc2[nH]c3c(c2c1)CCN1C(=O)C(CC(=O)NCCCn2ccnc2)C[C@H](C(=O)N2CCCCC2)[C@@]31C (stereo partly drawn)	-	0	0	0	-	0
CCN(CC)N=Nc1[nH]nc2nc(C)cc(C)c12	0	0	0	0	0	109.9
Cc1ccc(NS(=O)(=O)c2ccc(N3CCN(c4ccc(O)cc4)CC3)c([N+](=O)[O-])c2)c(C)c1	0	0	0	0	0	96
O=C1C=C(O)c2cccc(O)c2C1=O	0	0	0	0	0	0
Cc1ccc(C(=O)OCC(=O)NC(C)C)cc1S(=O)(=O)N1CCOCC1	0	0	0	0	23.8	0
CCSc1nnc(NC(=O)CCNS(=O)(=O)c2ccccc2F)s1	0	0	0	0	0	0
O=c1cc(CNCCCO)c2ccccc2[nH]1	0	0	0	0	26	-
O=C(NNC(=S)NCc1ccccc1)c1ccc2c(c1)OCO2	0	0	0	0	0	0
OC(COc1ccc(F)cc1Cl)CN1CCC(Cc2ccccc2)CC1 (stereo not drawn)	0	0	0	0	42	0
Cc1nn(-c2ccccc2)c2c1C(c1ccco1)C(C#N)=C(N)O2 (stereo not drawn)	0	0	0	0	0	0
CN(C(=O)c1cccc(NC(=O)Cc2ccc(NC(=O)C3CCCN(C(=O)c4ccccc4)C3)cc2)c1)C1CCCCC1 (stereo not drawn)	-	-	-	-	-	0
O=C(/C=C/Nc1ccc(F)c(Cl)c1)c1ccco1	0	0	0	0	31	0
COc1ccccc1C(=O)N1CCN(CCNC(=O)C(=O)Nc2ccc(Br)c(C)c2)CC1	0	0	0	0	0	0
O=C(N/N=C/c1cc(Cl)c(O)c(Cl)c1)c1cc2c(ccc3ccccc32)o1	0	0	0	0	0	95.1
CCCCNC(=O)c1cc(-c2ccc(OC)c(OC)c2)on1	0	0	0	0	43	0
COc1ccc2c(c1)C(c1cccs1)=NNC(c1ccncc1)=N2	0	0	0	0	0	0
CC1CN(C(=O)Cn2cc(S(=O)(=O)CC(=O)N3CCOCC3)c3ccccc32)CC(C)O1 (stereo not drawn)	0	0	0	0	0	0
CC(=O)c1ccc(Nc2cc(C)nc3ccccc23)cc1	0	0	0	0	0	0
CC(C)N(CCCNC(=O)C1CCN(C(=O)c2cc3sccc3n2C)CC1)Cc1ccccc1	0	0	0	0	0	0
CCOC(=O)c1cnc2c(C(=O)OCC)cnn2c1N	0	0	0	0	38.2	-
COc1ccc(CCNCc2ccc(OCc3ccccc3)cc2)cc1	0	0	0	0	45	0
CCCCNC(=O)c1cc(-c2ccc(OC)cc2)on1	0	0	0	0	0	-
Cc1cccc(N2CCN(S(=O)(=O)c3c(C)noc3/C=C/N(C)C)CC2)c1C	0	0	0	0	0	111.4
SMILES	NALP3 yeast inh	tim23-1 inh	TIM10 inh	tim10-1 inh	NALP1 yeast inh	PfHsp90 yeast 2
COc1ccc(CCN(C)CCCN2CC(c3ccccc3)CC2=O)cc1OC (stereo not drawn)	0	0	0	0	22	0
C(=N\Nc1nncc2ccccc12)/c1ccccn1	0	0	0	0	37.1	0
CC(C)Cn1cnc2sc3c(c2c1=N)CCCC3	0	0	0	0	40	-
CCOC(=O)c1ccc(NC(=O)N2CCCCCC2)cc1	0	0	0	0	43	0
CCOc1ccc(-n2ccnc(SCC(=O)Nc3ccc(OC)cc3OC)c2=O)cc1	0	0	0	0	-	0
Cc1ccc(-c2nnn(CC(=O)N(c3cccc(F)c3)C(C(=O)NC3CCCC3)c3ccncc3)n2)o1 (stereo not drawn)	0	0	0	0	35	0
O=C(OCN1C(=O)c2ccccc2C1=O)c1ccc(Cl)nc1	0	0	0	0	0	0
Cc1ccc(CN2CCN(Cc3cnc(N4CCOCC4)s3)CC2CCO)o1 (stereo not drawn)	0	0	0	0	26	0
COc1ccc2[nH]cc(CCNC(=O)CC[C@H]3O[C@@H](n4cc(C)c(=O)[nH]c4=O)C[C@@H]3O)c2c1	-	0	0	0	-	0
O=C(COc1cccc([N+](=O)[O-])c1)NN1C(=O)c2ccccc2C1=O	0	0	0	0	0	0
Cc1ccc(NC(=O)C2CCCN2C(=O)NC2CCCCC2)cc1 (stereo not drawn)	0	0	0	0	25	0
Clc1ccccc1CN(Cc1ccco1)Cc1nnnn1C1CCCC1	0	0	0	0	0	84.6
CC(C)C(=O)c1cn(CC(=O)O)c2ccccc12	0	0	0	0	26	0
O=c1sc(Nc2ccccc2)nc2ccsc12	0	0	0	0	70	0
COc1ccc(Cl)cc1NC(=O)CN(C)C(=O)Cn1cnnn1	0	0	0	0	-	0
CSc1ccc(C=NNc2ccc(S(=O)(=O)Nc3ccccc3C(=O)O)cc2[N+](=O)[O-])cc1	0	0	0	0	-	0
CC1(c2ccccc2)NC(=O)N(CC(=O)N(CC(=O)Nc2ccccc2C(F)(F)F)Cc2ccco2)C1=O (stereo not drawn)	0	0	0	0	-	-
CC(C(=O)N1CCc2ccccc21)N1CCN(Cc2ccccc2)CC1 (stereo not drawn)	0	0	0	0	0	0
O=C(CCCn1c(=O)oc2ccccc21)NNC(=O)COc1ccc(F)cc1	0	0	0	0	-	0
CCOC(=O)c1cc2sc(C)cc2n1CC(=O)N1CCOCC1	0	0	0	0	36	-
O=C(Nc1ccccc1)Nc1nnc(-c2ccccc2)o1	0	0	0	0	25.2	0
CC(=O)Nc1nc2ccc(Br)cc2s1	0	0	0	0	29	0
Cc1cccc(CN2CCN(CCCc3ccccc3)CC2)c1	0	0	0	0	31	-
Cc1cc(C)c2c(N=NN3CCCCC3)[nH]nc2n1	0	0	0	0	0	109.7
CN(C)CC/C=C1/c2cc(F)ccc2Sc2ccc(Cl)cc21	0	0	0	0	-	0
SMILES	NALP3 yeast inh	tim23-1 inh	TIM10 inh	tim10-1 inh	NALP1 yeast inh	PfHsp90 yeast 2
Cc1cc(C)n2nc(C(=O)OCC(=O)NCc3ccc(Cl)cc3)nc2n1	0	0	0	0	-	0
O=C(CCCN1C(=O)c2cccc3cccc(c23)C1=O)NC1CCS(=O)(=O)C1 (stereo not drawn)	0	0	0	0	0	0
COc1ccc(NC(=O)c2ccc(OC(=S)N(C)c3ccc(OC)cc3)cc2)cc1	0	0	0	0	0	0
O=C(NCc1ccccc1)c1ccc(OC2CSC2)cc1	0	0	0	0	35	0
COc1ccc(C=C(c2nc3ccccc3s2)c2nc3ccccc3s2)cc1O	0	0	0	0	0	0
CC(=O)c1ccc(Nc2cc(C)nc3c(C)cccc23)cc1	0	0	0	0	28.0	0
COCCNC(=O)c1cc2cc3ccc(OC)cc3nc2o1	0	0	0	0	0	0
COc1ccc(NS(=O)(=O)c2cccc(C(=O)NNC(=O)c3cncc(Br)c3)c2)cc1	0	0	0	0	-	-
CCOc1ccccc1-c1c2cc(O)c(=O)cc-2oc2cc(O)c(O)cc12	-	-	-	-	0	93
COc1ccccc1NC(=O)c1ccc(Br)o1	0	0	0	0	27.7	0
